Test results reported in PubChem BioAssay (NCATS).
Results filed as inconclusive are left out. Calls of active or inactive are those of the source. Calls follow the shape of the dose curve; as a rule, active = well fitted curve in the direction sought with a large enough effect; inconclusive = small, poorly fitted or top-dose-only effect, or another doubt; inactive = no such curve, though single readings can be large; an effect the other way counts as inactive or inconclusive.

How the values were obtained:
[1] = tested on: Zika virus NS2B-NS3 protease; test: Primary screen GU AMC qHTS for Zika virus inhibitors (AID 1347154); also: nearly all actives have a fitted effect of over 70% in size; also: potency is read from the fitted curve at half-maximal effect
Procedure, shortened: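 Unlinked Zika NS2B hydrophilic domain/NS3 protease domain noncovalent complex (25 nM final) in 10 mM Tris-HCl pH 8.0, 0.01% Tween 20, with AMC peptide substrate. Fluorescence (ex 340, em 450 nm) change over 15 min, room temperature; percent inhibition fitted to 4-parameter Hill equation.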

[2] = target: Furin (Homo sapiens) (UniProt P09958); test: Furin counterscreen qHTS for Zika virus inhibitors (AID 1347149); also: nearly all actives have a fitted effect of over 70% in size; also: potency is read from the fitted curve at half-maximal effect
Procedure, shortened: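 Counterscreen measures cleavage of 2 microM BOC-RVRR-AMC, below its ~15 microM Km, by 5 nM full-length human furin at pH 7.0 after a 15-min compound preincubation. Inhibition derives from the 15-min fluorescence increase at 37C.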

[3] = tested on: Zika virus NS2B-NS3 protease (linked construct); test: Confirmatory screen NINDS AMC qHTS for Zika virus inhibitors (AID 1347152); also: nearly all actives have a fitted effect of over 70% in size; also: potency is read from the fitted curve at half-maximal effect
Procedure, shortened: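 Linked NS2B-NS3 1 nM, Tris pH 8.0/0.01% Tween 20; cpd 15 min RT dark; + Nle-KRR-AMC 10 µM (Km 18.3 µM); read 0 and 15 min, 340/450 nm; %inh vs controls, 4-param Hill.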

[4] = tested on: Zika virus NS2B-NS3 protease (unlinked complex); test: Confirmatory screen GU AMC qHTS for Zika virus inhibitors (AID 1347153); also: nearly all actives have a fitted effect of over 70% in size;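 as to Potency: enzyme at 25 nM with substrate at 10 µM below its Km of 18.3 µM; potency is read from the fitted curve at half-maximal effect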
Procedure, shortened: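 Unlinked NS2B-NS3 complex (25 nM) in 10 mM Tris-HCl pH 8.0, 0.01% Tween 20 preincubated 15 min with compound, then 10 microM Bz-Nle-KRR-AMC (Km 18.3 µM). Fluorescence change over 15 min, normalized, Hill-fitted.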

[5] = Vero cells viability qHTS for Zika virus inhibitors (AID 1347167)
Procedure, shortened: (§1)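 To flag cytotoxic protease inhibitors, viability is measured by ATP-dependent luminescence (CellTiter Glo) after cells attached overnight receive compound for 24 to 48 hours in DMEM with 4% FBS.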

[6] = HepG2 cells viability qHTS for Zika virus inhibitors (AID 1347168)
Procedure, shortened: as §1

[7] = Tertiary RLuc qRT-PCR qHTS assay for Zika virus inhibitors (AID 1347169); also: nearly all actives have a fitted effect of over 55% in size; also: potency is read from the fitted curve at half-maximal effect
Procedure, shortened: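 Luminescence read-out: live-cell Renilla luciferase substrate applied to infected Vero cells, signal measured after 1-1.5 hrs. Cells had received compound before ZIKV-RLuc (Cambodian strain, MOI 1-2) infection and were incubated 48-72 hrs at 37 degrees C.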

[8] = Confirmatory screen NINDS Rhodamine qHTS for Zika virus inhibitors (AID 1347161); also: nearly all actives have a fitted effect of over 60% in size; also: potency is read from the fitted curve at half-maximal effect
Procedure, shortened: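 Kinetic fluorescence (Ex 480 nm, Em 540 nm) over 15 min with 1.5 microM Rhodamine110 peptide and 25 nM linked protease.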

[9] = tested on: Zika virus NS2B-NS3 protease (linked construct); test: 384 well plate NINDS Rhodamine confirmatory qHTS for Zika virus inhibitors (AID 1347164);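 also: fluorescence from protease cleavage of Ac-LKRR-rhodamine 110 substrate; potency is read from the fitted curve at half-maximal effect; nearly all actives have a fitted effect of over 65% in size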
Procedure, shortened: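 Fluorescence read at ex 485 nm/em 538 nm, 25 min after adding 10 microM Ac-LKRR-Rd substrate at room temperature in the dark; signal normalized to no-enzyme and no-inhibitor controls. Enzyme final 5, 30 or 60 nM; compounds, ~15 min preincubation.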

[10] = qHTS to identify inhibitors of the type 1 interferon - major histocompatibility complex class I in skeletal muscle: primary screen against the NCATS Mechanism Interrogation Plate v5.0 (MIPE) Libary (AID 1347411); also: nearly all actives have a fitted effect of over 65% in size
Procedure, shortened: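 IFN-beta-driven (4 ng/ml) HLA-B-HiBit expression in CRISPR-tagged C25cl48 myoblasts; compounds 11-pt, 1:3, max 46 uM, 24 hr exposure; lytic NanoLuc complementation luminescence.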

[11] = Confirmatory screen GU Rhodamine qHTS for Zika virus inhibitors qHTS (AID 1347157)
Procedure, shortened: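 Percent inhibition derives from the 15-min fluorescence change (ex 480, em 540 nm), normalized to no-enzyme and no-inhibitor wells. Reactions contained 25 nM NS2B-NS3 complex and 1.5 microM substrate in 10 mM Tris-HCl pH 8.0.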

[12] = ZIKV-mCherry secondary qHTS for Zika virus inhibitors (AID 1347158); also: top concentration of the series differs between compounds
Procedure, shortened: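 This orthogonal imaging screen measured ZIKV-mCherry infection of Vero cells exposed to compound, MOI 1, 48-72 h. Percent infection came from segmented nuclei scored mCherry-positive above 3 SD of negative controls.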

[13] = tested on: Zika virus NS2B-NS3 protease (unlinked complex); test: Primary screen GU Rhodamine qHTS for Zika virus inhibitors: Unlinked NS2B-NS3 protease assay (AID 1347159); also: potency is read from the fitted curve at half-maximal effect; nearly all actives have a fitted effect of over 60% in size
Procedure, shortened: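 In dose–response format, inhibition of unlinked protease (25 nM) was measured with 1.5 microM bis-peptide Rhodamine110 substrate. Aprotinin served as the intraplate control.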

[14] = tested on: Zika virus NS2B-NS3 protease (linked); test: 384 well plate NINDS AMC confirmatory qHTS for Zika virus inhibitors (AID 1347163); also: nearly all actives have a fitted effect of over 50% in size; also: potency is read from the fitted curve at half-maximal effect
Procedure, shortened: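 Enzyme (5, 30 or 60 nM final) first met test compounds for ~15 min. The AMC-tagged peptide Ac-VKTGKR-AMC followed at 30 microM. Fluorescence was then recorded at 25 min and scaled against no-enzyme and no-inhibitor wells.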

[15] = tested on: Zika virus NS2B-NS3 protease (linked construct); test: Primary screen NINDS Rhodamine qHTS for Zika virus inhibitors (AID 1347160); also: potency is read from the fitted curve at half-maximal effect; nearly all actives have a fitted effect of over 55% in size
Procedure, shortened: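 Each compound, titrated, sat 15 min with 25 nM linked protease before 1.5 microM Rhodamine110 substrate went in. Fluorescence gain over the next 15 min, in pH 8.0 Tris with Tween 20, gave Hill-fitted curves.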

Measured: Potency

Chain of Furin (Homo sapiens) (P09958 whole entry, looked up): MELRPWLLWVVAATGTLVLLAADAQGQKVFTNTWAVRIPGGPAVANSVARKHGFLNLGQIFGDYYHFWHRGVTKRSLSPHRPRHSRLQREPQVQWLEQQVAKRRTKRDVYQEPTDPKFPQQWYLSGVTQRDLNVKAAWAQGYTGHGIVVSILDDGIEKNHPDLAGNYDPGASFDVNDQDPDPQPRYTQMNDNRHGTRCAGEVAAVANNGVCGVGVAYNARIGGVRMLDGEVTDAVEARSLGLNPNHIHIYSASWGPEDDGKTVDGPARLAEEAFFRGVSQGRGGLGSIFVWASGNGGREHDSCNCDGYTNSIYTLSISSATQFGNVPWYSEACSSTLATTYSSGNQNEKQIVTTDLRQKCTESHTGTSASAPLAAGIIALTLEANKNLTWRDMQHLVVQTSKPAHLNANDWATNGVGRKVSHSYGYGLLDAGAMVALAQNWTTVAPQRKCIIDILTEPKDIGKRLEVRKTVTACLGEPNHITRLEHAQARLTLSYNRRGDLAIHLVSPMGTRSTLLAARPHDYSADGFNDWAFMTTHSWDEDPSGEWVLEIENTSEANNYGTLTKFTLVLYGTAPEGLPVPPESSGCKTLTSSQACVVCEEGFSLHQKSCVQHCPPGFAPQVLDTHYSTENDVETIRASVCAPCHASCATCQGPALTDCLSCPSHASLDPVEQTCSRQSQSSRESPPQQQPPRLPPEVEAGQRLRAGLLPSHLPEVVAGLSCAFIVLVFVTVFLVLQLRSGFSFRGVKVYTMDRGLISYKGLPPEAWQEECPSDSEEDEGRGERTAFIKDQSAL

CN(C)S(=O)(=O)c1ccc2c(c1)C(=Cc1cc3c([nH]1)CCCC3)C(=O)N2
inactive: [1]

COc1cc(Cl)cn2c(-c3cccc(NC4CNC4)n3)cnc12
active: [2] 27.1 µM | [3] 27.1 µM
inactive: [4] | [5] | [6] | [7]

N#CC(c1ccc(Cl)cc1)c1c(Cl)cc(-n2ncc(=O)[nH]c2=O)cc1Cl (stereo not given)
active: [3] 21.5 µM | [4] 21.5 µM | [8] 4.4 µM | [9] 35.5 µM
inactive: [5] | [6] | [10]

CC(=O)OCC(=O)[C@@]1(O)CC[C@H]2[C@@H]3CCC4=CC(=O)C=C[C@]4(C)[C@@H]3[C@@H](O)C[C@@]21C
inactive: [1]

CCOC(=O)[C@H](CCc1ccccc1)N[C@@H](C)C(=O)N1CCCC1C(=O)O (stereo not given in full)
inactive: [2] | [3] | [4] | [8] | [5] | [6] | [7]

CC(C)c1onc(-c2c(Cl)cccc2Cl)c1COc1ccc(C=Cc2cccc(C(=O)O)c2)c(Cl)c1
active: [2] 30.4 µM | [3] 24.1 µM | [4] 24.1 µM | [1] 13.6 µM | [8] 1.56 µM
inactive: [6]

CC[C@H](C)n1cc(C)c2c(C(=O)NCc3c(C)cc(C)[nH]c3=O)cc(-c3ccc(N4CCNCC4)nc3)cc21
active: [2] 27 µM | [3] 27.1 µM | [4] 27.1 µM | [1] 21.5 µM
inactive: [8] | [5] | [6] | [7] | [10]

CCCCC[C@H](O)C=C[C@H]1[C@H](O)CC(=O)[C@H]1CCCCCCC(=O)O
inactive: [2] | [3] | [4] | [8] | [5] | [6] | [7]

COc1cc(Nc2nc3ccccc3nc2NS(=O)(=O)c2ccc(NC(=O)c3ccc(C)c(OC)c3)cc2)cc(OC)c1
active: [3] 6.98 µM | [4] 5.55 µM | [11] 1.39 µM | [13] 1.78 µM | [8] 1.39 µM | [9] 8.91 µM
not listed: [2] | [7] | [15]
inactive: all other assays above

O=C1Nc2ccc(I)cc2C1=Cc1cc(Br)c(O)c(Br)c1
active: [1] 12.1 µM | [8] 24.8 µM
inactive: [2] | [3] | [4] | [5] | [6] | [7]

C[C@H]1COC2=C1C(=O)C(=O)c1c2ccc2c1CCCC2(C)C
inactive: [12] | [5] | [6] | [7]
active: [4] 21.5 µM | [8] 7.84 µM

CN[C@H]1[C@@H](O[C@@H]2[C@H](O[C@@H]3[C@@H](O)[C@@H](O)[C@@H](N=C(N)N)[C@@H](O)[C@@H]3N=C(N)N)O[C@H](C)[C@@]2(O)C=O)O[C@@H](CO)[C@@H](O)[C@H]1O
inactive: [1]

C[C@@H]1CC=CC=CC=CC=C[C@@H](O[C@@H]2O[C@H](C)[C@@H](O)[C@H](N)[C@H]2O)C[C@@H]2O[C@](O)(C[C@@H](O)C[C@@H]3O[C@@H]3C=CC(=O)O1)C[C@H](O)[C@@H]2C(=O)O
inactive: [1]

O=S(=O)(O)c1ccc2cc(N=Nc3cc(S(=O)(=O)O)c4cccnc4c3O)ccc2c1
inactive: [2] | [5] | [6] | [10]
active: [11] 1.39 µM | [13] 0.794 µM | [15] 1.26 µM | [8] 1.39 µM | [14] 79.4 µM | [9] 0.562 µM | [7] 3.7 µM

C[C@@H]1O[C@@H](O[C@H]2CC[C@@]3(C)[C@H](CC[C@@H]4[C@H]3C[C@@H](O)[C@]3(C)[C@@H](C5=CC(=O)OC5)CC[C@]43O)C2)C[C@H](O)[C@@H]1O[C@H]1C[C@H](O)[C@H](O[C@H]2C[C@H](O)[C@@H](O)[C@@H](C)O2)[C@H](C)O1 (stereo in doubt)
inactive: [1]

NC(=O)c1ncn([C@@H]2O[C@H](CO)[C@@H](O)[C@@H]2O)n1
inactive: [1]
